Compounds with a hit are over-represented: about 2% of the library has one in this group of screens.
FUS suppressor: qHTS for Suppressors of FUS Proteinopathy: Primary screen using FUS-linked yeast assay. S. cerevisiae FUS-expressing, growth rescue, OD600, 24 h. 390,000 tested, 0.24% active. Potency, µM (series often up to 76.6 µM), actives largely listed as activators;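 further: plate controls were DMSO vehicle for no effect and reference control for full effect; nearly all actives have a fitted effect of over 55% in size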
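Compound concentration series was pinned onto galactose-induced FUS-expressing yeast seeded at OD 0.005. Plates sat 24hr at 30C; absorbance at 600 nm gave growth. DMSO served as background control.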
aSyn rescue: qHTS of alpha-syn Inhibitors | Yeast expressing alpha-synuclein, growth rescue, BacTiter-Glo, 24 h | Potency, µM (highest dose often 46.1 µM), for inactives: top-dose growth rescue (activation), usual class: activators | 370,000 tested, 0.14% active | AID 652106, 2013; further: % of control where 0% means no effect; nearly all actives have a fitted effect of over 65% in size
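Screening used galactose-induced yeast with toxic alpha-synuclein levels, exposed to compound for 24 hr at 30 deg C. Cell growth, read with BacTiter-Glo luminescence, gave the measured signal.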
TDP43 rescue: qHTS of TDP-43 Inhibitors | TDP-43 expressing yeast growth rescue, BacTiter-Glo, 24 h | Potency, µM (series often up to 46.1 µM), for inactives: at the top dose growth rescue (activation), most hits filed as activators | 410,000 tested, 1.8% active; further: % of control where 0% means no effect; nearly all actives have a fitted effect of over 50% in size
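Galactose-induced TDP-43 yeast, OD600=0.02, compound pinned; 24 hr, 30 deg C; BacTiter-Glo luminescence for growth. Inhibitors of TDP-43 toxicity read as activators.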
MBNL1-CUG inh: qHTS Assay for Inhibitors of MBNL1-poly(CUG) RNA binding; TR-FRET MBNL1-His/biotin-(CUG)12 binding, 665/545 ratio; 280,000 tested, 0.036% active; Potency, µM (highest dose often 57.5 µM), without a hit: at the highest dose activity change, negative = inhibition, usual class: inhibitors; Muscleblind-like protein 1 (Homo sapiens), Q9NR56; active means well fitted inhibition curve with a large enough effect in the signal ratio, with a control signal flat, not every such curve was filed as active; inconclusive means small, poorly fitted or top-dose-only effect, or effect the other way, or a change in a side signal; inactive means no such curve, though single readings can be large or run the other way; the % refers to the signal ratio; further: on the % scale 0 is the no-effect control and ±100 the full control effect
Target sequence (Q9NR56 whole entry, looked up): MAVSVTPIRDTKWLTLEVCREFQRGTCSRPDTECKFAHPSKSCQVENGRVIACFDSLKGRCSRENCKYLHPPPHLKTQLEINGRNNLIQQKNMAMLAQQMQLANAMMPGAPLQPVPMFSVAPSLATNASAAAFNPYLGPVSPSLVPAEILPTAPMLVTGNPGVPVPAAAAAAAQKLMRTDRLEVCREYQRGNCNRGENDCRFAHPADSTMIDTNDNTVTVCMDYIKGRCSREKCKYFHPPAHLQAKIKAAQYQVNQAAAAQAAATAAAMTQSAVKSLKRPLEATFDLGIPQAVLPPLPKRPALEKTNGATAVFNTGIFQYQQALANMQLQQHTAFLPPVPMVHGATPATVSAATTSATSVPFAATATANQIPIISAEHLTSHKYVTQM
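Inhibition of protein-RNA binding appears as loss of TR-FRET between terbium anti-His antibody on MBNL1-His and streptavidin-XL665 on biotin-(CUG)12. Activity is normalized to buffer-only and uninhibited-complex controls.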
Abeta rescue: qHTS for compounds that reverse cellular toxicity of Amyloid beta (A-beta) peptide in yeast: Primary Screen; yeast expressing A-beta42, growth rescue, OD600, 48 h; response scale: 0% DMSO, 100% iron-clioquinol control; Potency, µM (series often up to 46.1 µM), actives largely listed as activators; 410,000 tested, 0.063% active; AID 1347071, 2019; further: nearly all actives have a fitted effect of over 55% in size
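Yeast A-beta toxicity model in growth medium with pinned compounds, 48 h at 30 C; growth read as absorbance at 600 nm. Normalized to FeCl3/clioquinol equimolar mix (positive) and DMSO (negative).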
Glioma ERSR ind: qHTS for Inducers of the Endoplasmic Reticulum Stress Response (ERSR) in Human Glioma: qHTS | Potency, µM, for inactives: top-dose activation, usual class: activators | 420,000 tested, 0.02% active | U87-MG GRP78 promoter luciferase reporter, 16 h; further: series mostly up to about 76 µM; % of control where 0% means no effect; nearly all actives have a fitted effect of over 35% in size
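ERSR induction read as luciferase luminescence (Bright-Glo, 10 min at room temperature) in stably transfected human U87-MG glioma cells exposed to compounds for 16 h, using GRP78 as sensor.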
Starred values were filed as active, the others as inactive; i = inactive; ? = inconclusive; / = no result given. Unless noted, the call rests on the fitted dose curve; in most records, active means well fitted curve in the direction sought with a large enough effect; inconclusive means small, poorly fitted or top-dose-only effect, or another doubt; inactive means no such curve, though single readings can be large; an effect the other way counts as inactive or inconclusive. Potency means the concentration at half of the fitted maximal effect.

SMILES | FUS suppressor | aSyn rescue | TDP43 rescue | MBNL1-CUG inh | Abeta rescue | Glioma ERSR ind
Cc1ccccc1CN1[C@H](C)[C@H](c2ccccc2)OCCS1(=O)=O | / | / | / | / | / | -0.7%
Nc1nonc1-c1noc(-c2ccccc2Br)n1 | i | 1.3% | 12.6µM* | -3.5% | i | 5.9%
O=C(O)/C=C/c1ccccc1Oc1ccccc1 | i | 29.8% | 17.8µM* | ? | i | -5.0%
O=C(NCc1ccncc1)c1cnn(-c2ncc3c(n2)-c2ccccc2CC3)c1C1CC1 | / | / | / | / | / | -2.0%
COC(=O)[C@]12C[C@H](CC(=O)NCc3cccs3)C(=O)N(Cc3ccco3)C1=C[C@H](COCc1ccccc1)O[C@@H]2C | i | / | / | / | / | /
Cc1ccc(C(=O)N/C(=C/c2ccco2)C(=O)Nc2cccc(C)c2)cc1 | 31.6µM* | 9.1% | 4.9% | 15.7% | i | -0.6%
Cc1csc2ncnc(N3CCN(S(=O)(=O)c4cccc(C(F)(F)F)c4)CC3)c12 | / | 11.8% | 17.8µM* | -0.8% | i | -3.8%
CC(=O)/C=C1\OCc2ccccc21 | i | 0.1% | 8.0% | / | i | /
O=C(Nc1cc(C(F)(F)F)ccc1-n1cncn1)c1ccc([N+](=O)[O-])o1 | i | -7.7% | 14.1µM* | / | i | ?
O=C(CC1C=CCC1)OCCN1CCN(C2CN(Cc3cn(Cc4ccccc4Cl)nn3)S(=O)(=O)C2)CC1 (configuration not stated) | i | / | / | / | / | /
COc1ccc(C(=O)Nc2ccc(N3CCOCC3)c(C(F)(F)F)c2)cc1OC | i | 2.6% | 20µM* | / | i | -5.3%
CCOC(=O)C1CCN(C(=O)c2cc3c(-c4ccc(OC)c(OC)c4)nn(C)c3s2)CC1 | i | -12.0% | 14.1µM* | -8.6% | i | -4.1%
O/N=C/c1ccc(OCc2ccccc2)c(Br)c1 | i | -15.2% | 12.6µM* | 13.2% | i | -2.2%
O=C(c1cnn(-c2ccccc2)c1)c1ccccc1O | i | 2.7% | ? | 7.3% | i | -3.6%
Cc1cc(C)nc(Sc2ncnc3sc4c(c23)CCC4)n1 | i | 0.0% | 20µM* | -17.0% | i | -4.2%
CC(=O)Oc1ccc(C2(c3ccc(OC(C)=O)cc3)Oc3ccccc3NC2=O)cc1 | / | / | / | / | / | -3.7%
CCc1nc(Nc2ccccc2)c2oc3ccccc3c2n1 | i | / | 11.2µM* | 10.1% | i | 4.6%
CC(=O)c1cccc(-c2ccnc3c2CC(C(=O)Nc2ccc(C(C)C)cc2)O3)c1 (configuration not stated) | i | 11.3% | 20µM* | / | ? | -1.4%
COc1ccc(C(=O)NNC(=S)NC(=O)C(C)(C)C)cc1 | i | ? | -59.9% | -6.3% | 5.62µM* | ?
COc1ccccc1C/C(N)=N/OC(=O)c1ccc2c(c1)OCO2 | i | -70.8% | ? | -2.4% | i | ?
COc1ccc(CCNC(=O)Cn2c(=O)n(-c3ccc(F)cc3)c(=O)c3sccc32)cc1OC | i | 0.562µM* | 3.8% | -6.3% | i | 1.1%
COc1ccccc1-c1nn2c(C3COc4ccccc4O3)nnc2s1 (configuration not stated) | i | / | 10µM* | 3.8% | i | 5.0%
CC(C)=NOC(=O)c1ccc(-c2ccccc2)cc1 | / | -8.4% | 22.4µM* | 8.3% | i | 0.5%

Assay outcomes: PubChem, National Center for Advancing Translational Sciences (NCATS)
